This is a sample that favours compounds with a hit; in the whole collection about 3.1% have one here.
SARS 3CLpro inh = SARS-CoV 3CLpro protease inhibition. P0C6X7. recombinant SARS-CoV 3CLpro, quenched FRET peptide cleavage. inhibition, % at 6 µM. hit rate 0.14% among 290,000. AID 1706; in the data active = inhibition above about 12%
Mtb BioA inh = blocks M. tuberculosis BioA enzyme activity; hit rate 0.096% among 360,000; purified M. tuberculosis BioA enzyme, plate reader; AID 602481; inhibition, % at 9.99 µM; in the data active = inhibition above about 40%
FadD28 FP inh = M. tuberculosis FadD28 bisubstrate binding inhibition; FadD28 bisubstrate probe binding, fluorescence polarization; inhibition, % at 12.5 µM; hit rate 0.22% among 360,000; AID 588549; in the data active = inhibition above about 8.5%, passing the limit was not always enough
Mtb FBA inh = Mtb fructose-bisphosphate aldolase inhibition | P9WQA3 | purified M. tuberculosis FBA, fluorescence read-out | inhibition, % at 1 µM | hit rate 2.3% among 360,000; in the data active = inhibition above about 27%
Target sequence (P9WQA3 whole entry, looked up): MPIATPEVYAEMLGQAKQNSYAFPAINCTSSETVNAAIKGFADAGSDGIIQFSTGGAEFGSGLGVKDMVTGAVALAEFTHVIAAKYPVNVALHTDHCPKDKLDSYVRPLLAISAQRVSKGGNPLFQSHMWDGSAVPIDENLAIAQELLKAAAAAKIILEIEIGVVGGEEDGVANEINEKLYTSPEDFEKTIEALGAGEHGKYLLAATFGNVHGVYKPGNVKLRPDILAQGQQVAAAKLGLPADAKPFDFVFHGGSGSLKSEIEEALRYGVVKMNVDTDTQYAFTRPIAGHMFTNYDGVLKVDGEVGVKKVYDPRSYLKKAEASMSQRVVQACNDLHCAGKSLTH
GDH-TPI counter = counter-screen for M. tuberculosis FBA inhibitors: GDH-TPI coupled enzymes; hit rate 1.2% among 360,000; AID 588335; GDH-TPI coupled enzyme counterscreen, NADH absorbance; inhibition, % at 4.8 µM; in the data active = inhibition above about 30%
Each line names hits and unclear results; the compound was inactive in the other large screens.

COc1cccc(-c2nnc(NC(=O)c3cccs3)s2)c1	GDH-TPI counter 35 (no result: Mtb BioA inh)
C[C@H]1CN([C@@H](C)CO)C(=O)Cc2cc(NS(=O)(=O)c3ccc(Cl)cc3)ccc2O[C@H]1CN(C)Cc1ccccc1	none (no result: SARS 3CLpro inh, FadD28 FP inh, Mtb FBA inh, GDH-TPI counter)
O=C(CC(=O)c1c(F)cccc1Cl)c1ccccc1O	GDH-TPI counter 33
O=C(COC(=O)c1n[nH]c2ccccc12)NCCc1ccc(Cl)cc1	none (no result: SARS 3CLpro inh)
CCOC(=O)N1CCC(NC(=S)Nc2ccc3nc(N4CCN(C)CC4)cc(C)c3c2)CC1	none
Clc1ccc2c(N/N=C/c3cccnc3)ccnc2c1	none
COc1ccc(/C=N/NC(=O)c2ccc(Cn3cc([N+](=O)[O-])cn3)o2)cc1O	GDH-TPI counter 37
COc1ccc(S(=O)(=O)N(C)C[C@H]2Oc3ccc(NC(=O)Cn4cnnn4)cc3CC(=O)N([C@@H](C)CO)C[C@@H]2C)cc1	none (no result: SARS 3CLpro inh, FadD28 FP inh, Mtb FBA inh, GDH-TPI counter)
C[C@@H]1CN([C@@H](C)CO)C(=O)c2cc(NC(=O)Nc3cccc4ccccc34)ccc2O[C@H]1CN(C)C(=O)Nc1ccccc1	none (no result: SARS 3CLpro inh, FadD28 FP inh, Mtb FBA inh, GDH-TPI counter)
COc1ccc(-c2nnc(Nc3nc4c(OC)cccc4s3)o2)cc1	GDH-TPI counter 63
COc1cc(/C=N/NC(=O)c2sc(N)c(C#N)c2C)ccc1O	GDH-TPI counter 61 (no result: Mtb BioA inh)
COc1cc([N+](=O)[O-])ccc1NC(=S)NNC(=O)c1ccc2c(c1)OCO2	FadD28 FP inh inconclusive
CCCN1[C@H](C(=O)N(C)C)[C@@H](CO)[C@@H]2Cn3c(ccc(-c4ccc(OC)cc4)c3=O)[C@@H]21	none (no result: SARS 3CLpro inh, FadD28 FP inh, Mtb FBA inh, GDH-TPI counter)
CCOc1ccc(NC2OC(C)C(O)C(O)C2O)c([N+](=O)[O-])c1 (configuration not stated)	Mtb FBA inh 112
COc1cccc(NC(=O)Nc2ccc(C(C)(C)C)cc2)c1	FadD28 FP inh 19 (no result: Mtb BioA inh)
COc1cccc2c1C(=N)c1c(O)c3c(c(O)c1C2=O)CC(O)(C(C)=O)CC3OC1CC(N)C(O)C(C)O1 (configuration not stated)	none (no result: SARS 3CLpro inh, Mtb BioA inh)
C[C@@H]1CN([C@@H](C)CO)C(=O)c2cccc(NC(=O)Nc3ccccc3)c2O[C@H]1CN(C)S(=O)(=O)c1cn(C)cn1	none (no result: SARS 3CLpro inh, FadD28 FP inh, Mtb FBA inh, GDH-TPI counter)
Cc1cc(/C=C(\C#N)C(=O)O)c(C)n1-c1ccc(Br)cc1	GDH-TPI counter 32
COc1ccc(-c2csc3ncn(Cc4ccccc4)c(=O)c23)cc1	none
CC(C)(C)c1ccc(C(=O)/C=C2\NC(=O)CS2)cc1	GDH-TPI counter 48
Cc1c(Cc2ccccc2)c(=O)oc2cc(OC(=O)c3ccccc3)ccc12	none
NC(=S)N=Nc1c(O)[nH]c2c(Cl)cc(Cl)cc12	GDH-TPI counter 37.2 (no result: SARS 3CLpro inh)
COc1cc(/C=C/c2ccc3c([N+](=O)[O-])cccc3n2)ccc1OCC(=O)O	GDH-TPI counter 39
CCC(=O)N1C[C@@H](C)[C@H](OC)CN(C)C(=O)c2cc(NC(=O)Nc3ccc(Cl)cc3)ccc2OC[C@@H]1C	none (no result: SARS 3CLpro inh, FadD28 FP inh, Mtb FBA inh, GDH-TPI counter)
CCOC(=O)COc1ccc2c(c1)C(=O)CC(C)(c1cccnc1)O2 (configuration not stated)	Mtb FBA inh 59 (no result: Mtb BioA inh)
CC(=O)N(C)C[C@@H]1Oc2cc(C3=CCCC3)ccc2S(=O)(=O)N([C@@H](C)CO)C[C@H]1C	none (no result: SARS 3CLpro inh, FadD28 FP inh, Mtb FBA inh, GDH-TPI counter)
C[C@H](CO)N1C[C@H](C)[C@H](CN(C)C(=O)c2ccccc2)Oc2cc(C3=CCCCC3)ccc2S1(=O)=O	none (no result: SARS 3CLpro inh, FadD28 FP inh, Mtb FBA inh, GDH-TPI counter)
COCCn1c(=NC(=O)CSCC(=O)NC2CCCCC2)sc2cc(OC)ccc21	GDH-TPI counter 42
Nc1c(S(=O)(=O)c2cccs2)c2nc3ccccc3nc2n1CC1CCCO1 (configuration not stated)	Mtb FBA inh 170 (no result: Mtb BioA inh)
CC1Oc2ccccc2C=C1/C=N/NC(=O)[C@@H](C)NC(=O)OC(C)(C)C (some centres not stated)	GDH-TPI counter 37.5 (no result: Mtb BioA inh)
C#CC1(O)CCC2C3CCC4=CC(=O)CCC4=C3C=CC21C (configuration not stated)	GDH-TPI counter 42 (no result: SARS 3CLpro inh)
COc1cc(C2CC(c3cccnc3)=NN2c2ccc(F)cc2)cc(OC)c1OC (configuration not stated)	Mtb FBA inh active (no result: Mtb BioA inh)
COc1ccc(/C=C2\SC(=O)N(CC(=O)NC3CCS(=O)(=O)C3)C2=O)cc1 (configuration not stated)	GDH-TPI counter 39
Nc1cc(=O)[nH]c(SCC(=O)c2ccc(O)cc2O)n1	GDH-TPI counter 34
COCCNC(=O)/C(C#N)=C/c1cc(C)n(-c2ccc(C)cc2)c1C	GDH-TPI counter 31 (no result: Mtb BioA inh)
Cc1c(OCC(=O)N2CCC(C(=O)O)CC2)ccc2c1oc(=O)c1ccccc12	Mtb FBA inh 142
CCCOc1c(Br)cc(C(=O)OCC(=O)NC2CC2)cc1OC	none (no result: SARS 3CLpro inh, Mtb BioA inh)
CCCCn1c(N)c(C(=O)OCC2CCCO2)c2nc3ccccc3nc21 (configuration not stated)	Mtb FBA inh active
O=C(O)CCC(NC(=O)c1cncc(O)c1)C(=O)O (configuration not stated)	none

High-throughput results: PubChem, several laboratories
